From PubChem BioAssay AID1159580 (chemical genetic matrix, 2015)
Screen size: about 5,500 compounds; about 2,000 (36%) were called active. Another 18% or so got no clear call; they are omitted. Rule as the data show it: active = normalized growth mostly below about 0.91 (no sharp cut-off); inconclusive = no clear call, values can overlap the other calls; inactive = mostly above about 0.92. Some of the results follow.

Assay: chemical genetic growth profiling, strain panel (AID 1159580);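 also: tested at 20 µM; growth read once vehicle control cultures reached saturation at 30 °C; 1 = growth at the plate median or of vehicle wells; lower values mean less growth of the strain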
Settings: growth OD

Measured: normalized growth

Oc1c(I)cc(I)c2cccnc12
inactive: S. cerevisiae deletion strains, locus YOL012C, strain htz1 0.333
active: S. cerevisiae deletion strains, locus YJL187C, strain SWE1, active compounds read low 0.0737 | S. cerevisiae deletion strains, locus YJR043C, strain POL32, active compounds read low 0.08 | S. cerevisiae deletion strains, locus YJR066W, strain TOR1, active compounds read low 0.106 | S. cerevisiae deletion strains, locus YKL009W, strain mrt4, active compounds read low 0.274 | S. cerevisiae deletion strains, locus YKL068W, active compounds read low 0.479 | S. cerevisiae deletion strains, locus YKL085W, strain MDH1 (second series), active compounds read low 0.253 | S. cerevisiae deletion strains, locus YKL085W, strain MDH1, active compounds read low 0.253 | S. cerevisiae deletion strains, locus YKL160W, strain elf1, active compounds read low 0.0775 | S. cerevisiae deletion strains, locus YKL190W, strain CNB1, active compounds read low 0.0667 | S. cerevisiae deletion strains, locus YKR001C, strain vps1, active compounds read low 0.1 | S. cerevisiae deletion strains, locus YKR026C, strain gcn3, active compounds read low 0.0967 | S. cerevisiae deletion strains, locus YKR091W, strain srl3, active compounds read low 0.129 | S. cerevisiae deletion strains, locus YLL001W, strain dnm1, active compounds read low 0.085 | S. cerevisiae deletion strains, locus YLL026W, active compounds read low 0.652 | S. cerevisiae deletion strains, locus YLL041C, strain sdh2, active compounds read low 0.083 | S. cerevisiae deletion strains, locus YLR027C, strain aat2, active compounds read low 0.0875 | S. cerevisiae deletion strains, locus YLR039C, strain RIC1, active compounds read low 0.156 | S. cerevisiae deletion strains, locus YLR058C, strain SHM2, active compounds read low 0.0693 | S. cerevisiae deletion strains, locus YLR102C, strain apc9, active compounds read low 0.0939 | S. cerevisiae deletion strains, locus YLR113W, strain HOG1, active compounds read low 0.128 | S. cerevisiae deletion strains, locus YLR221C, strain rsa3, active compounds read low 0.118 | S. cerevisiae deletion strains, locus YLR258W, strain gsy2, active compounds read low 0.0729 | S. cerevisiae deletion strains, locus YLR262C, strain YPT6 (second series), active compounds read low 0.109 | S. cerevisiae deletion strains, locus YLR262C, strain YPT6, active compounds read low 0.184 | S. cerevisiae deletion strains, locus YLR268W, strain sec22, active compounds read low 0.104 | S. cerevisiae deletion strains, locus YLR320W, strain mms22, active compounds read low 0.111 | S. cerevisiae deletion strains, locus YLR330W, strain CHS5, active compounds read low 0.0767 | S. cerevisiae deletion strains, locus YLR342W, strain FKS1 (second series), active compounds read low 0.0828 | S. cerevisiae deletion strains, locus YLR342W, strain FKS1, active compounds read low 0.0814 | S. cerevisiae deletion strains, locus YLR357W, strain rsc2, active compounds read low 0.178 | S. cerevisiae deletion strains, locus YLR370C, strain arc18, active compounds read low 0.0851 | S. cerevisiae deletion strains, locus YLR371W, strain rom2, active compounds read low 0.137 | S. cerevisiae deletion strains, locus YLR384C, strain iki3, active compounds read low 0.0849 | S. cerevisiae deletion strains, locus YLR418C, strain cdc73, active compounds read low 0.16 | S. cerevisiae deletion strains, locus YML016C, strain PPZ1, active compounds read low 0.0635 | S. cerevisiae deletion strains, locus YML032C, strain rad52, active compounds read low 0.115 | S. cerevisiae deletion strains, locus YML120C, strain ndi1, active compounds read low 0.0935 | S. cerevisiae deletion strains, locus YML124C, strain tub3, active compounds read low 0.0977 | S. cerevisiae deletion strains, locus YMR058W, strain fet3, active compounds read low 0.0746 | S. cerevisiae deletion strains, locus YMR078C, strain ctf18, active compounds read low 0.11 | S. cerevisiae deletion strains, locus YMR125W, strain sto1, active compounds read low 0.112 | S. cerevisiae deletion strains, locus YMR129W, active compounds read low 0.256 | S. cerevisiae deletion strains, locus YMR205C, strain PFK2, active compounds read low 0.108 | S. cerevisiae deletion strains, locus YMR223W, strain ubp8, active compounds read low 0.108 | S. cerevisiae deletion strains, locus YMR231W, strain pep5, active compounds read low 0.105 | S. cerevisiae deletion strains, locus YMR307W, strain GAS1, active compounds read low 0.145 | S. cerevisiae deletion strains, locus YNL067W, strain RPL9B, active compounds read low 0.0655 | S. cerevisiae deletion strains, locus YNL071W, strain lat1, active compounds read low 0.236 | S. cerevisiae deletion strains, locus YNL183C, strain NPR1, active compounds read low 0.103 | S. cerevisiae deletion strains, locus YNL209W, strain ssb2, active compounds read low 0.0737 | S. cerevisiae deletion strains, locus YNL233W, strain BNI4, active compounds read low 0.073 | S. cerevisiae deletion strains, locus YNL248C, strain rpa49, active compounds read low 0.11 | S. cerevisiae deletion strains, locus YNL250W, strain rad50, active compounds read low 0.0949 | S. cerevisiae deletion strains, locus YNL271C, strain bni1, active compounds read low 0.177 | S. cerevisiae deletion strains, locus YNL298W, strain CLA4, active compounds read low 0.271 | S. cerevisiae deletion strains, locus YNL307C, strain MCK1, active compounds read low 0.115 | S. cerevisiae deletion strains, locus YNL322C, strain KRE1 (second series), active compounds read low 0.128 | S. cerevisiae deletion strains, locus YNL322C, strain KRE1, active compounds read low 0.0647 | S. cerevisiae deletion strains, locus YNR049C, strain mso1, active compounds read low 0.0812 | S. cerevisiae deletion strains, locus YNR052C, strain pop2, active compounds read low 0.0966 | S. cerevisiae deletion strains, locus YOL147C, strain pex11, active compounds read low 0.0953 | S. cerevisiae deletion strains, locus YOR001W, strain rrp6, active compounds read low 0.21 | S. cerevisiae deletion strains, locus YOR061W, strain CKA2, active compounds read low 0.0666 | S. cerevisiae deletion strains, locus YOR069W, strain VPS5, active compounds read low 0.0731 | S. cerevisiae deletion strains, locus YOR070C, strain gyp1, active compounds read low 0.575 | S. cerevisiae deletion strains, locus YOR080W, strain dia2, active compounds read low 0.09 | S. cerevisiae deletion strains, locus YOR083W, strain WHI5, active compounds read low 0.112 | S. cerevisiae deletion strains, locus YOR106W, strain vam3, active compounds read low 0.0906 | S. cerevisiae deletion strains, locus YOR136W, strain idh2, active compounds read low 0.156 | S. cerevisiae deletion strains, locus YOR144C, strain elg1, active compounds read low 0.0898 | S. cerevisiae deletion strains, locus YOR184W, strain ser1, active compounds read low 0.133 | S. cerevisiae deletion strains, locus YOR231W, strain MKK1, active compounds read low 0.14 | S. cerevisiae deletion strains, locus YOR265W, strain rbl2, active compounds read low 0.0593 | S. cerevisiae deletion strains, locus YOR270C, strain vph1, active compounds read low 0.129 | S. cerevisiae deletion strains, locus YOR290C, strain snf2, active compounds read low 0.0939 | S. cerevisiae deletion strains, locus YOR316C, strain cot1, active compounds read low 0.0886 | S. cerevisiae deletion strains, locus YPL051W, strain arl3, active compounds read low 0.0895 | S. cerevisiae deletion strains, locus YPL078C, strain atp4, active compounds read low 0.0936 | S. cerevisiae deletion strains, locus YPL106C, strain sse1, active compounds read low 0.16 | S. cerevisiae deletion strains, locus YPL240C, strain hsp82, active compounds read low 0.0764 | S. cerevisiae deletion strains, locus YPL256C, strain CLN2, active compounds read low 0.15 | S. cerevisiae deletion strains, locus YPR119W, strain clb2, active compounds read low 0.0998 | S. cerevisiae deletion strains, locus YPR141C, strain kar3, active compounds read low 0.235 | S. cerevisiae deletion strains, locus YPR163C, strain tif3, active compounds read low 0.107 | S. cerevisiae deletion strains, locus YPR167C, strain met16, active compounds read low 0.103 | S. cerevisiae deletion strains, strain wtn01, active compounds read low 0.116 | S. cerevisiae strains, strain wild type, active compounds read low 0.0715
